HT1080 IDH1KD tx: qHTS for induction of synthetic lethality in tumor cells producing 2HG: qHTS for the HT-1080-IDH1KD cell line | HT-1080 IDH1 knockdown viability, ATP luminescence, 48 h | Potency, µM (doses to about 46.1 µM), inactives show at the top dose activity, negative = toxicity, most hits filed as cytotoxic | 2% of 360,000 active | AID 686971, 2013;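 note: 0% = DMSO wells and -100% = cell-free medium wells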
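Knockdown cells (IDH1KD HT-1080) received compounds 2 h after plating at 750 cells/well and were kept 48 h at 37 °C in 5% FBS RPMI. A CellTiter-Glo luminescence read gave % activity for curve fitting.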
DT40 TDP1 no CPT: qHTS for Inhibitors of human tyrosyl-DNA phosphodiesterase 1 (TDP1): qHTS in cells in absence of CPT; DT40 Tdp1-/- hTDP1 cells, no CPT, ATP luminescence, 48 h; Potency, µM (titrated, usually from 46.2 µM), inactives show at the top dose activity change, negative = growth inhibition, hits mostly inhibitors; 15% of 420,000 active; AID 686978, 2013; note: nearly all actives have a fitted effect of over 55% in size
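Growth of hTDP1-complemented DT40 Tdp1-knockout cells is measured by ATP luminescence after at least 48 hr compound exposure at 37 °C, with DMSO substituting for the 20 nM CPT used in the parallel screen.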
KB-V1 MDR tox: qHTS assay for MDR1-selective chemotherapeutics: Primary screen using the drug-selected MDR subline cells KB-V1; AID 1347076, 2019; 3.4% of 400,000 active; Potency, µM (top dose mostly 46.1 µM), most hits filed as cytotoxic; KB-V1 MDR cells viability, CellTiter-Glo, 72 h; note: nearly all actives have a fitted effect of over 60% in size
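Drug-selected KB-V1 cells, grown in DMEM lacking phenol red with 10% FBS, receive compound titrations; after three days at 37 degrees C, surviving cell ATP is quantified by CellTiter-Glo luminescence and responses normalized and curve-fitted.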
TDP1 cell CPT: qHTS for Inhibitors of human tyrosyl-DNA phosphodiesterase 1 (TDP1): qHTS in cells in presence of CPT | Potency, µM (doses to about 46.2 µM), inactives show at the highest dose activity change, negative = growth inhibition, hits mostly inhibitors | chicken DT40 Tdp1-/-;hTDP1 cells + 20 nM CPT, ATP luminescence, 48 h | 12% of 420,000 active; note: nearly all actives have a fitted effect of over 55% in size
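Cell growth measured by CellTiter-Glo luminescence after a minimum 48 h, 37 C compound exposure with 20 nM CPT in Tdp1-knockout DT40 cells stably expressing hTDP1, seeded 400/well; qHTS titration format.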
KB-3-1 cytotox: qHTS assay for MDR1-selective chemotherapeutics: Primary screen using the parental adenocarcinoma cell KB-3-1 | KB-3-1 viability, CellTiter-Glo ATP luminescence, 72 h | Potency, µM (doses to about 46.1 µM), most hits filed as cytotoxic | 1.4% of 400,000 active | AID 1347075, 2019; note: nearly all actives have a fitted effect of over 60% in size
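Parental KB-3-1 adenocarcinoma cells in phenol-red-free DMEM with 10% FBS were pin-treated with compounds at several concentrations, incubated 72 h at 37 °C, and viability read by CellTiter-Glo luminescence; concentration-effect curves were fitted after normalization.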
HT1080-NT tox: qHTS for induction of synthetic lethality in tumor cells producing 2HG: qHTS for the HT-1080-NT fibrosarcoma cell line. HT-1080-NT fibrosarcoma viability, CellTiter-Glo ATP luminescence, 48 h. Potency, µM (top dose mostly 46.1 µM), for the others: at the top dose activity, negative = less viability, usual class: cytotoxic. 1.6% of 360,000 active. AID 686970, 2013;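 note: NT is the 2HG producing partner of a matched IDH1 knockdown line; 0% = DMSO-treated cells and -100% = media-only wells without cells; nearly all actives have a fitted effect of over 55% in size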
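Luminescent CellTiter-Glo readout after 48 hours of compound exposure at 37 degrees C defined viability of HT-1080-NT cells. Activity was normalized to DMSO wells and cell-free media wells; concentration-response curves were fitted and assigned curve classes.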
Active calls of the source: *; i = inactive; ? = inconclusive; . = not tested or not shown. Only some compounds are listed: those with a hit (about 19% of all), similar ones and a draw of the others. Calls come from the whole dose curve; as a rule, active = well fitted curve in the direction sought with a large enough effect; inconclusive = small, poorly fitted or top-dose-only effect, or another doubt; inactive = no such curve, though single readings can be large; an effect the other way counts as inactive or inconclusive. Unless noted, % is set by controls: 0 for no effect and ±100 for the full control effect; potency is the fitted concentration of half-maximal effect.

SMILES	HT1080 IDH1KD tx	DT40 TDP1 no CPT	KB-V1 MDR tox	TDP1 cell CPT	KB-3-1 cytotox	HT1080-NT tox
CCn1c(=O)c(C(=O)Nn2c(C)nc3ccccc3c2=O)c(O)c2ccccc21	-10%	?	?	16µM*	i	-7%
CN(C)c1ccc(NS(=O)(=O)c2ccc(-c3csnn3)cc2)cc1	4%	13µM*	i	?	i	-3%
CCOC(=O)N1CCN(CC(O)COc2ccccc2[N+](=O)[O-])CC1 (configuration not stated)	12%	17%	i	4%	i	4%
C/C(=N/Nc1ccc(C(=O)O)cc1)c1ccc(O)c(O)c1O	10%	15µM*	i	15µM*	i	10%
C=CCn1c(N(C)C)nc2c1c(=O)[nH]c(=O)n2C	-2%	-3%	i	?	i	-3%
Cc1ccc(C)c(S(=O)(=O)c2c(C)cc(C)[nH]c2=O)c1	-3%	2%	i	-10%	i	-2%
COc1ccc(NC(=O)CSc2ccc(F)cc2)cc1S(=O)(=O)N1CCCCC1	-29%	-85%	i	21µM*	i	-6%
CC(C)(C)C1CCC(C(=O)OCC(=O)N2CCN(C(=O)c3ccco3)CC2)CC1 (configuration not stated)	-3%	-26%	i	?	?	-8%
CCOC(=O)c1cnc2ccc(C(=O)OC)cc2c1Nc1cccc(C(=O)O)c1	0%	10%	i	20%	i	-1%
Cc1ccccc1NC(=O)CCN1CCN(C/C=C/c2ccccc2)CC1	-1%	?	?	21µM*	i	-2%
COc1ccc(N2C(=O)CSC23C(=O)N(Cc2ccc(C)cc2)c2ccccc23)cc1Cl (configuration not stated)	.	.	18µM*	.	?	.
Cc1cccc(N(C)S(=O)(=O)c2c(C)[nH]c(C)c2C(=O)N2CCCC2)c1	-10%	?	i	?	i	8%
CCN(CC)CCCNc1ncnc2c1cnn2-c1ccc(C)c(C)c1	.	16µM*	i	?	i	.
CC(C)(C)c1ccc(C(=O)NC(=S)Nc2sc3c(c2C#N)CCC3)cc1	-6%	?	?	?	?	3%
Cc1cccc(N2CCN(C(=O)c3cccc(-n4c(C)nc5cccnc54)c3)CC2)c1C	.	5.8µM*	?	7.3µM*	i	.
C1CCN(c2c3c(nc4nnnn24)CCCC3)CC1	-7%	-22%	i	-20%	i	-2%
C/C(=N\NC(=O)c1ccc(F)cc1)c1ccc(N2CCOCC2)cc1	-20%	-10%	i	15%	i	-4%
Cc1ccc(CNCC(=O)Nc2ccc(C)cc2Br)cc1	-12%	?	i	-3%	i	-15%
COc1ccc(CNC(=O)C2CCN(c3nnc(C)c4c(C)n(-c5ccc(C)cc5)nc34)CC2)cc1	.	16µM*	i	?	i	.
CC1=CN2C(=N)/C(=C\c3cn(CCCOc4ccccc4)c4ccccc34)C(=O)N=C2S1	?	?	?	15µM*	i	?
COc1ccc(CCNc2oc(-c3ccccc3OC)nc2C#N)cc1OC	-1%	18µM*	?	?	i	2%
CCCCN1C(=O)C(O)(CC(=O)c2ccco2)c2cc(Br)ccc21 (configuration not stated)	?	4.1µM*	i	2.6µM*	15µM*	?
Cn1nc(-c2ccccc2F)c2cc(C(=O)Nc3cc(F)ccc3F)sc21	.	?	i	?	i	.
COc1ccc(-n2c(-c3ccc(C)cc3)cc3c2CC(C)(C)CC3=O)c(OC)c1	.	?	i	15µM*	i	.
COc1ccccc1CNC(=O)c1cc(S(=O)(=O)N2CCOCC2)cn1C	2%	-15%	i	-1%	i	-1%
SMILES	HT1080 IDH1KD tx	DT40 TDP1 no CPT	KB-V1 MDR tox	TDP1 cell CPT	KB-3-1 cytotox	HT1080-NT tox
O=C(NCCc1ccccc1)C(c1cccs1)N(C(=O)CCl)c1ccc(Cl)cc1 (configuration not stated)	1.6µM*	1.6µM*	?	1.8µM*	?	3.7µM*
Cc1ccc(C(CC(=O)NCC2(c3ccccc3)CCCC2)c2ccccc2)c(O)c1 (configuration not stated)	.	16µM*	?	23µM*	?	.
CCOC(=O)c1ccccc1O	.	14%	.	3%	.	.
c1ccc(CN2CCC(N3CCN(Cc4ccc5c(c4)OCO5)CC3)CC2)cc1	7%	18µM*	?	?	i	4%
COCCN(C(=O)CSc1nnc(-c2ccccc2OC)o1)c1c(N)n(CC(C)C)c(=O)[nH]c1=O	5%	4%	i	-5%	i	9%
CCOC(=O)c1cnc2c(ccc3ccccc32)c1Cl	9%	-4%	i	3%	i	1%
O=C(NCCc1ccc(F)cc1)c1coc(=O)c(Br)c1	?	0.92µM*	i	0.13µM*	?	?
NNC(=O)c1ccc(C(=O)N(c2ccccc2)c2ccccc2)cc1	.	?	i	?	i	.
CCCCNC(=O)[C@@H]1CC=C[C@@H]2CCN(Cc3ccc(OC)c(OC)c3)C(=O)[C@@H]21	.	?	?	?	i	.
C#CCN(C[C@@H]1[C@@H](OC(=O)NCC2CCCCC2)[C@@H](OC(=O)NCC2CCCCC2)Cn2c(=O)n(CCCCCC)c(=O)n21)S(=O)(=O)c1ccc(C)cc1	12%	6.5µM*	?	?	i	-2%
CC(C)c1cc(C(F)(F)F)nc(NNc2nc(C(C)C)cc(C(F)(F)F)n2)n1	3%	?	i	-24%	i	-9%
COc1ccc(C)cc1NC(=O)CNC(C)C(=O)Nc1cc(Cl)ccc1Cl (configuration not stated)	-1%	?	?	?	i	0%
O=C(Nc1ccc2nc(-c3ccc(Br)o3)[nH]c2c1)c1ccco1	-13%	9.2µM*	?	?	i	-6%

Bioassay records (PubChem BioAssay)
